POLB inh: DNA polymerase beta (human) inhibition; Potency, µM (doses to about 114 µM), inactives show at the top dose activity change, negative = inhibition, hits mostly inhibitors; Pol beta primer extension/strand displacement, fluorescence kinetic; actives 1.3% (n = 340,000); P06746; AID 485314; further: on the % scale 0 is the no-effect control and ±100 the full control effect
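Human Pol beta at 10 nM; strand-displacement substrate 50 nM final. Compound exposure 15 min at room temperature before start, reaction 10 min at room temperature.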
POLK inh: blocks human DNA polymerase kappa activity; purified Pol kappa, fluorescent DNA synthesis assay, 10 min; Q9UBT6; Potency, µM (highest dose often 107 µM), for inactives: top-dose activity, negative = inhibition, hits mostly inhibitors; actives 0.53% (n = 400,000); further: on the % scale 0 is the no-effect control and ±100 the full control effect
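First, compounds were pin-transferred onto 10 nM Pol kappa. After 15 min at room temperature, substrate was added to 50 nM final. Fluorescence was then measured kinetically at 0 and 10 min.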
POLI inh: inhibitors of human DNA polymerase iota. Q9UNA4. Pol iota fluorescent replication assay, 10 min. Potency, µM (titrated, usually from 115 µM), for inactives: top-dose activity, negative = inhibition, most hits filed as inhibitors. actives 1% (n = 390,000). AID 588590
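Fluorescent replication assay read twice, at 0 min and 10 min after adding 50 nM (final) substrate. Enzyme (10 nM) and compounds were first incubated 15 min at room temperature; enzyme-free buffer wells were negative controls.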
POLH inh: inhibitors of human DNA polymerase eta | Q9Y253 | recombinant Pol eta, fluorescent DNA replication assay | Potency, µM (highest dose often 114 µM), without a hit: at the highest dose activity change, negative = inhibition, most hits filed as inhibitors | actives 1.2% (n = 390,000) | AID 588591; further: on the % scale 0 is the no-effect control and ±100 the full control effect
Target sequence (Q9Y253 whole entry, looked up): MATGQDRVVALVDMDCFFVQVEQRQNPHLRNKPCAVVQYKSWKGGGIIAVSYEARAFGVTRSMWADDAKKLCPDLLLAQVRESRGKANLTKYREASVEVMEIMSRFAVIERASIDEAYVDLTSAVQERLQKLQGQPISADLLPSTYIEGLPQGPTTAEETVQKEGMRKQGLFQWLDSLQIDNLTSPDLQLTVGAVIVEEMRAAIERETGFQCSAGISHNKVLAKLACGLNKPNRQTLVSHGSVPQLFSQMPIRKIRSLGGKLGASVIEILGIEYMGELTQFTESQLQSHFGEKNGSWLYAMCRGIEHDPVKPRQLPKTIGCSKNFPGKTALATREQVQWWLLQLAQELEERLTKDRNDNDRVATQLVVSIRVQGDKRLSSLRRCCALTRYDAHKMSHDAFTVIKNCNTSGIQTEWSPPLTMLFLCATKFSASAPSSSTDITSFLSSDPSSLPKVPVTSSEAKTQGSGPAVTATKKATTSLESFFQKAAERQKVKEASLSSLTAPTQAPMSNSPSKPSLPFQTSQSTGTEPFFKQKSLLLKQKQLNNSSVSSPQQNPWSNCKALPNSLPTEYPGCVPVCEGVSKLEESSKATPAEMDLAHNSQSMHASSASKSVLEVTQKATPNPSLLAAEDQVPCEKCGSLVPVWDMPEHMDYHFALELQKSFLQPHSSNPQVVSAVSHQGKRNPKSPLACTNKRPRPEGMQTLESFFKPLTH
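Pol eta (10 nM) was preincubated with compounds for 15 min at room temperature, after which fluorescent replication substrate (50 nM final) was added to start the reaction. Fluorescence was read kinetically at 0 and 10 min.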
WRN helicase inh: inhibitors of human WRN helicase | Potency, µM (doses to about 114 µM), inactives show top-dose activity change, negative = inhibition, most hits filed as inhibitors | WRN helicase unwinding, fluorescent forked duplex, kinetic | actives 0.46% (n = 360,000) | Q14191; further: on the % scale 0 is the no-effect control and ±100 the full control effect; nearly all actives have a fitted effect of over 55% in size
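Enzyme (20 nM final) and test compound sit together 15 min at room temperature before substrate addition. Substrate is a single-forked duplex oligonucleotide (100 nM) labelled with fluorophore and quencher, with 2 mM ATP; helicase unwinding raises red fluorescence, read kinetically.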
An asterisk follows results filed as active; ! = not active in a repeat; [ ] = another dose, or the depositor's remark. In the library only some 2.3% were active in any assay of this set; here they are far more common. The call rests on the fitted dose curve; in most records, active means well fitted curve in the direction sought with a large enough effect; inconclusive means small, poorly fitted or top-dose-only effect, or another doubt; inactive means no such curve, though single readings can be large; an effect the other way counts as inactive or inconclusive. Potency means the concentration at half of the fitted maximal effect.

Results for C[C@](N)(Cc1ccc(O)c(O)c1)C(=O)O ?
POLB inh: 1.1µM*; POLK inh: 2.7µM*!; POLI inh: 25µM*; POLH inh: inconclusive

How did CSc1nc(NCCN(C)C)c2sc3nc(-c4ccco4)c4c(c3c2n1)CCC4 do in these assays?
POLK inh: -5%; POLI inh: inconclusive; POLH inh: inconclusive; WRN helicase inh: -22%

How did Cc1sc2ccccc2[n+]1CCc1ccccc1 do in these assays?
POLK inh: -13%; POLI inh: inconclusive

How did COc1ccc(C(=O)COC(=O)c2ccc(Cl)nc2)c(OC)c1 do in these assays?
POLK inh: -26%; POLI inh: 40µM*; POLH inh: inconclusive; WRN helicase inh: -26%

Results for Oc1ccc(N=Cc2ccc(O)c(O)c2)cc1 ?
POLB inh: inconclusive; POLK inh: 45µM*; POLI inh: 13µM*; POLH inh: 3.2µM*; WRN helicase inh: 32µM*

What do the screens show for `CCc1cccc(C)c1NC(=O)CN1C(=O)C2(SCC(=O)N2c2cc(C)cc(C)c2)c2ccccc21` (stereo unspecified)?
POLB inh: -1%; POLK inh: -4%; POLI inh: 4%; POLH inh: -20%

What do the screens show for `Clc1ccccc1OCc1nnc(-c2ccccc2Br)o1`?
POLB inh: 6%; POLK inh: -5%; POLI inh: -1%; POLH inh: 1%; WRN helicase inh: -2%

Results for Cc1cc(C(F)(F)F)c(C#N)c(SCC(=O)Nc2nc3cc(Br)ccc3s2)n1 ?
POLB inh: inconclusive; POLK inh: -19%; POLI inh: 19%; POLH inh: -15%; WRN helicase inh: -13%

How did COc1ccc(-c2csc(NC(=O)c3ccccc3NS(=O)(=O)c3ccc(C)cc3)n2)cc1 do in these assays?
POLB inh: inconclusive; POLK inh: inconclusive; POLI inh: 32µM*; POLH inh: 20µM*; WRN helicase inh: -11%

Results for COc1ccc(CNC(=O)CCC(=O)N2CC3CCCN3c3ccccc32)cc1 (stereo unspecified) ?
POLB inh: 4%; POLK inh: 2%; POLI inh: -24%; POLH inh: 3%

How did C=CCn1c(SCC(=O)c2ccc(O)c(O)c2)nnc1-c1cccc(Cl)c1 do in these assays?
POLK inh: 40µM*; POLI inh: inconclusive; POLH inh: 16µM*; WRN helicase inh: 18µM*

What do the screens show for `O=C(COC(=O)Cc1ccc(Cl)c(Cl)c1)NCc1ccco1`?
POLK inh: -6%; POLI inh: 13%; POLH inh: -8%; WRN helicase inh: 2%

What do the screens show for `COc1cc(/C=N/NC(=O)c2cncc(Br)c2)ccc1OC(=O)c1ccc2c(c1)OCO2`?
POLB inh: 6%

How did CC(C)COc1ccc(CC(=O)NO)cc1 do in these assays?
POLK inh: -16%; POLI inh: 48%

Results for COC(=O)c1c(NC(=O)c2ccoc2C)sc2c1CCC2 ?
POLB inh: 22µM*; POLK inh: inconclusive; POLI inh: inconclusive; POLH inh: inconclusive; WRN helicase inh: -17%

How did CS(=O)c1ccccc1O (stereo unspecified) do in these assays?
POLB inh: 4%; POLK inh: -18%; POLI inh: -17%; POLH inh: -7%; WRN helicase inh: -6%

Results for O=C(Nc1ccc(F)cc1)Nc1nnc(-c2ccncc2)s1 ?
POLB inh: 76%; POLK inh: -28%; POLI inh: inconclusive; POLH inh: -15%; WRN helicase inh: -3%

Results for COc1cccc(N2CC(O)=C(c3nc4ccccc4c(=O)[nH]3)C2=N)c1 ?
POLB inh: 23%; POLK inh: -13%; POLI inh: -9%; POLH inh: 2%; WRN helicase inh: -7%

What do the screens show for `O=C(O)c1c2c(nc3ccc(F)cc13)CCC2`?
POLB inh: 0%; POLK inh: -4%; POLI inh: 3%; POLH inh: -12%; WRN helicase inh: -2%

Results for COCCNC(=S)Nc1ccc2nsnc2c1 ?
POLB inh: 43%; POLK inh: -13%; POLI inh: 20µM*; POLH inh: -6%; WRN helicase inh: -21%

How did Cc1[nH]n(-c2ccccc2)c(=O)c1C(c1ccc(C(=O)O)cc1)c1c(C)[nH]n(-c2ccccc2)c1=O do in these assays?
POLB inh: 11%; POLK inh: -16%; POLI inh: 1.4µM*; POLH inh: -4%; WRN helicase inh: inconclusive

Results for Cc1cnc(C(=O)OCC(=O)Nc2sc3c(c2C#N)CCC3)cn1 ?
POLK inh: -24%; POLI inh: inconclusive; POLH inh: 22µM*; WRN helicase inh: inconclusive

Results for COc1cc(C(=O)ONC(=O)c2ccc(OC(F)F)cc2)cc(OC)c1OC ?
POLB inh: 32µM*; POLK inh: -24%; POLI inh: inconclusive; POLH inh: 79µM*; WRN helicase inh: -11%[11.6 µM]

What do the screens show for `O=C(CSc1ccsc1[N+](=O)[O-])N1CCN(c2ccccn2)CC1`?
POLB inh: inconclusive; POLK inh: inconclusive; POLI inh: 45µM*; POLH inh: 50µM*; WRN helicase inh: inconclusive

How did Cc1ccc2c(CC(=O)NCc3ccccc3)coc2c1C do in these assays?
POLB inh: 7%; POLK inh: -12%; POLI inh: 11%; POLH inh: -10%

How did O=S(=O)([O-])CCC[n+]1c(SCCCS(=O)(=O)O)sc2ccc(Cl)cc21 do in these assays?
POLB inh: 10%; POLK inh: -3%; POLI inh: inconclusive; POLH inh: -11%; WRN helicase inh: 35µM*

How did CCOC(=O)C1CCCN(S(=O)(=O)c2cc(-c3onc(C)c3C)ccc2OC)C1 (stereo unspecified) do in these assays?
POLB inh: -25%; POLK inh: -13%; POLI inh: 15%; POLH inh: -21%

Results for Cn1c2ccccc2c(=O)c2cc(C#Cc3ccccn3)ccc21 ?
POLB inh: -3%; POLK inh: -9%; POLI inh: -1%; POLH inh: -4%; WRN helicase inh: -3%

What do the screens show for `CCOCCn1c(=O)c2c(nc3n2CCN3c2ccc(C)c(C)c2)n(C)c1=O`?
POLB inh: 20µM*; POLK inh: -7%; POLI inh: inconclusive; POLH inh: -11%

What do the screens show for `Cc1cc(/C=C2/C(=N)N3C(=NC2=O)SN=C3S(C)(=O)=O)c(C)n1-c1ccccc1F`?
POLB inh: 5%; POLK inh: -13%; POLI inh: inconclusive; POLH inh: 79µM*; WRN helicase inh: -12%[57.1 µM]

How did CC(=O)c1cccc(NC(=O)c2ccc([N+](=O)[O-])o2)c1 do in these assays?
POLK inh: -22%; POLI inh: 79µM*; POLH inh: -14%; WRN helicase inh: -1%[11.6 µM]

Bioassay records as filed in PubChem BioAssay.
